An excerpt weighted towards active compounds, which were near 2.5% of everything screened.
rCAG RNA binder – r(CAG) repeat RNA binding | inhibition, % at 3 µM | actives 1.3% (n = 370,000) | AID 651821 | TO-PRO-1 dye displacement fluorescence;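 active = inhibition above the plate cutoff, the mean of all test compounds on that plate plus 3 SD, cut at about 35% in these data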;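 note: higher means more dye released from RNA so lower well fluorescence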
PG9 binder – small molecules binding HIV-1 gp120 antibody PG9; TR-FRET gp120-PG9 antibody binding; inhibition, % at 6.7 µM; actives 0.43% (n = 360,000); in the data active = inhibition above about 8.5%
Granule exo inh – blocks lytic granule exocytosis; TALL-104 LAMP-1 surface exposure, flow cytometry; cells stimulated with thapsigargin and PMA; inhibition, % at 10 µM; actives 0.66% (n = 360,000); AID 651702;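 active = inhibition above about 55%, limit read from the data; inconclusive = no clear call, values can overlap the other calls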
ABCB6 inh 2 – inhibitors of human ABC transporter ABCB6; Q9NP58; K562-ABCB6 porphyrin accumulation, flow cytometry, 1 h; stronger effect = lower value; fluorescence ratio to DMSO, % at 10 µM; actives 0.19% (n = 360,000);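 active = fluorescence ratio to DMSO below 75%, the collection mean minus 3 SD; inconclusive = too few cells collected in the well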;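 note: signal is porphyrin accumulated inside mitochondria; lower ratio means ABCB6 inhibition with less porphyrin fluorescence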
Exocytosis CP01 – blocks lytic granule exocytosis; inhibition, % at 10 µM; TALL-104 cells, LAMP-1 externalization, flow cytometry; stimulated with PMA plus thapsigargin; shares compounds with Granule exo inh; actives 11% (n = 1,500); AID 651954; in the data active = inhibition above about 60%
A number is an active result; - = inactive; ? = inconclusive; . = no result shown; ! = a repeat was not active.

SMILES | rCAG RNA binder | PG9 binder | Granule exo inh | ABCB6 inh 2 | Exocytosis CP01
C[C@H](CO)N1C[C@H](C)[C@@H](CN(C)C(=O)NC2CCCCC2)Oc2ccc(NC(=O)C3CC3)cc2C1=O | - | - | - | - | .
O=C(Nc1ccc([N+](=O)[O-])cc1)N1CCc2ccccc2C1 | - | - | 85 | - | -
CC(C)(C)C(=O)NC(=O)Nc1ccccc1C(F)(F)F | - | - | 109 | - | -
Cc1cccc([C@H]2[C@@H]3C=CCC[C@@H]3C(=O)N2Cc2ccccc2)c1 | - | - | - | - | .
COc1ccc(C(=O)Nc2sc3c(c2C(=O)NCc2ccco2)CCCC3)cc1OC | - | - | 56 | - | -
Nc1nc(-c2ccco2)c(-c2ccco2)s1 | - | - | - | - | .
CCOC(=O)C1(CCOc2ccccc2)CCN(Cc2cc(OC)c(O)c(OC)c2)CC1 | - | - | 77 | - | -
CC1=Nc2ccccc2/C1=C\c1nc(-c2ccc(C(F)(F)F)cc2)oc1O | - | - | - | - | .
O=C1NC[C@H](CCCCN2CCN(CC3CCCCC3)C(=O)C2=O)N(CC2CCCCC2)C1=O | - | - | - | - | .
COc1ccc2nc(NC(=O)CSc3nc(C)cc(=O)[nH]3)sc2c1 | - | - | - | - | .
CS(=O)(=O)c1ccc(Cl)c(NC(=O)CCCc2nc3ccccc3c(=O)[nH]2)c1 | - | - | - | - | .
Cc1cc(C)c(S(=O)(=O)N2CCN(C(=O)C(C)Cn3cncn3)CC2)c(C)c1 (stereo unspecified) | - | - | - | - | .
CCc1cc2ccccc2nc1SCC(=O)NC1CCCC1 | - | - | 79 | - | -
COc1ccc(CCNC(=O)c2ccc(S(=O)(=O)N3CCCCC3)cc2)cc1 | - | - | - | - | .
CC(C)N1CC(COc2ccc(Cl)cc2Cl)OC1=O (stereo unspecified) | - | - | - | - | .
Fc1cccc(Cc2c(-c3ccco3)nc3ccc(Br)cn23)c1 | - | - | 59 | - | -
Oc1ccc(Br)cc1/C=N/n1c(COc2ccccc2)n[nH]c1=S | - | - | - | - | .
COc1ccc(CCNCC(O)COc2ccc(OC)cc2C(C)(C)C)cc1 (stereo unspecified) | - | - | 61 | - | -
COc1ccc(OC)c2[nH]c(C(=O)N/N=C/c3ccccc3O)cc12 | - | - | - | - | .
COc1ccc(C(=O)CCN2CCCC(C)C2)cc1 (stereo unspecified) | - | - | 71 | - | -
COc1cc(CC(NC(C)=O)C(=O)NC2CCN(c3c(Cc4ccccc4)c(C)nc4ncnn34)CC2)cc(OC)c1 (stereo unspecified) | - | - | - | - | .
Cc1cc(N2C(=O)C(O)=C(C(=O)c3cc4ccccc4o3)C2c2ccc(OC(C)C)cc2)no1 (stereo unspecified) | - | - | - | - | .
CCc1ccc(NC(=O)CSCCO)cc1 | - | - | 85 | - | -
O=C(Nc1ccc(-c2cn3ccccc3n2)cc1)c1cccs1 | - | - | 72 | - | -
Cc1ccnc(NC(=O)CCNC(=O)c2ccc(Br)cc2)c1 | - | - | - | - | .
SMILES | rCAG RNA binder | PG9 binder | Granule exo inh | ABCB6 inh 2 | Exocytosis CP01
CCn1c(Sc2ccc([N+](=O)[O-])cn2)nnc1-c1ccco1 | - | - | - | - | .
O=C(O)c1cc(NC(=O)c2ccc3c(c2)C(=O)N(Cc2cccnc2)C3=O)cc(C(=O)O)c1 | - | - | - | - | .
Cc1sc(-n2c(C)cc(/C=N/n3cnnc3)c2C)c(C#N)c1C | . | . | - | - | .
COc1ccc(Br)cc1S(=O)(=O)N(CC(=O)N1CCN(C)CC1)c1ccccc1 | - | - | - | - | .
O=C(Nc1cccc(Cl)c1)c1ccc2c(c1)OCCO2 | - | - | 61 | - | -
CN(C)c1ccc(C(=O)c2ccc(O)cc2O)cc1 | - | - | - | - | .
O=C1c2cccc3cccc(c23)C(=O)N1CC1CCN(CC(O)COc2ccc3ccccc3c2)CC1 (stereo unspecified) | - | - | 58 | - | -
COCCNC(=O)C1(C)CCN(C(=O)c2ccc(SC(F)(F)F)cc2)C1 (stereo unspecified) | - | - | - | - | .
Cc1c(Nc2ccc3nonc3c2[N+](=O)[O-])c(=O)n(-c2ccccc2)n1C | - | - | - | - | .
CCC(=O)N(C)C[C@H]1Oc2ncc(C#Cc3ccncc3)cc2C(=O)N([C@@H](C)CO)C[C@@H]1C | - | - | - | - | .
CCCCCCCn1c2c(c(=N)c3ccccc31)CCC2 | - | - | 71 | - | -
CC(=O)NC(CCc1ccc(Cl)c(Cl)c1)c1cccc(O)c(=O)c1 (stereo unspecified) | - | - | - | - | .
O=C(CN1CCN(C(c2ccccc2)c2ccccc2)CC1)N1CCN(c2ccccc2)CC1 | - | - | 71 | - | -
C=CCSc1nc(N)c(C#N)c(-c2ccc(C)cc2)c1C#N | - | - | - | - | .
CCOc1ccc(S(=O)(=O)Nc2cccc(C(=O)N3CCN(c4ccccn4)CC3)c2)cc1 | - | - | 56 | - | -
O=C(CN1CCN(C(=O)C2COc3ccccc3O2)CC1)Nc1ccccc1 (stereo unspecified) | - | - | - | - | .
CCCCCCCCN1C(=O)[C@H](CC(=O)NCCCOCCCC)C[C@@]2(C(=O)OCC)CCCC=C12 | - | - | 76 | - | -
COc1ccc(S(=O)(=O)N(C(=O)c2ccco2)c2cc3sc(=O)oc3c3ccccc23)cc1 | 98 | - | 83 | - | -
CCOc1ccc(NC(=O)CN2C(=O)CSC2=O)cc1 | - | - | - | - | .
COc1ccc(CCN2CCCC(CN(C)Cc3cc(Cl)c(O)c(OC)c3)C2)cc1 (stereo unspecified) | - | - | 56 | - | -
CN1CCN(c2ccc(Nc3ccnc4cc(Cl)ccc34)cc2)CC1 | - | - | 67 | - | -
CCCCCCC12C(=Cc3cc(C)ccc31)c1ccccc1C(CC(=O)NCc1ccccc1)N2C(=O)OC (stereo unspecified) | - | - | . | . | .
CCN(Cc1ccc(OC)c(F)c1)C(C)C(=O)Nc1ccc(S(=O)(=O)N2CCCC2)cc1 (stereo unspecified) | - | - | - | - | .
CCOC(=O)c1c(C)oc2c1c(C(c1cccnc1)N1CCOCC1)c(O)c1ccccc12 (stereo unspecified) | - | - | 98 | - | 83
COc1cccc(NC(=O)Nc2ccc3nsnc3c2)c1 | - | - | - | - | .
SMILES | rCAG RNA binder | PG9 binder | Granule exo inh | ABCB6 inh 2 | Exocytosis CP01
COc1ccc(CN2CCN(c3ncnc4scc(-c5ccc(F)cc5)c34)CC2)cc1 | - | - | 60 | - | -
COc1ccc(-c2oc3ncnc(NCCCN(C)C)c3c2-c2ccc(OC)cc2)cc1 | - | - | 69 | - | -
CCc1nc2ccc(C(=O)N(C)CC(=O)Nc3ccc(F)c(F)c3F)cc2nc1CC | - | - | - | - | .
CC(C)(C)c1ccc(OCC(=O)N(Cc2cccs2)C2CCS(=O)(=O)C2)cc1 (stereo unspecified) | - | - | - | - | .
Cc1ccc(NC(=O)CN2c3cccc4cccc(c34)S2(=O)=O)cc1S(=O)(=O)N1CCOCC1 | - | - | - | - | .
COc1ccc(CC(CN)c2ccccc2)cc1 (stereo unspecified) | - | - | 57.5 | - | -
C[C@H](c1ccccc1)N1C[C@H](COCc2ccccc2)Oc2cc(N3CC[C@@H](N(C)C)C3)ccc2S1(=O)=O | - | - | 62 | - | -
CCCCN(CCO)c1ncnc2sc(-c3ccccc3)cc12 | - | - | 92 | - | -

High-throughput results as filed in PubChem.
